Laboratory results from the supplement of paper PMC10849652.
Of roughly 7,900 targets only a part is listed; those with a hit were picked by preference. About 0.6% of all pairs of compound and target were hits. Unmarked numbers belong to inactive results.

Tests used:
Test in all cases: log2 fold change, soluble protein after heating vs DMSO (PISA); higher = thermal stabilisation; K562 cells, 10 uM, 30 min; active = over 0.2 and 3.5 SD of the protein, either way, in both replicates (recomputed)
[1] = compound: CS(=O)(=O)c1ccc(-c2cnc(N)c(C(=O)Nc3ccccc3)n2)cc1
Outline: (§1)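 For each measurement, 10 μM compound was applied for 30 min to K562 cells at 2×10^6 cells/mL. Aliquots were heated for 3 min across 48°C-58°C, pooled, and extracted in PBS with 0.5% NP-40 at 4°C; the supernatant after 21,000xg for 90 min was soluble protein. This was quantified by TMTpro 16plex LC-MS/MS with channel sums equalised, and thermal stability was reported relative to control samples from duplicates, on a log2 fold-change scale.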

crizotinib = compound: C[C@@H](Oc1cc(-c2cnn(C3CCNCC3)c2)cnc1N)c1c(Cl)ccc(F)c1Cl [crizotinib]
Outline: as §1

[2] = compound: C[C@@H]1COCCN1C2=NC(=NC(=C2)C3(CC3)S(=O)(=O)C)C4=C5C=CNC5=CC=C4
Outline: as §1

[3] = compound: C[C@H](C1=CC=C(C=C1)C(=O)NC2=C3C=CNC3=NC=C2)N
Outline: as §1

duvelisib = compound: C[C@H](Nc1ncnc2nc[nH]c12)c1cc2cccc(Cl)c2c(=O)n1-c1ccccc1 [duvelisib]
Outline: as §1

gandotinib = compound: Cc1cc(Nc2cc(CN3CCOCC3)c3nc(C)c(Cc4ccc(Cl)cc4F)n3n2)n[nH]1 [gandotinib]
Outline: as §1

tozasertib = compound: Cc1cc(Nc2cc(N3CCN(C)CC3)nc(Sc3ccc(NC(=O)C4CC4)cc3)n2)n[nH]1 [tozasertib]
Outline: as §1

[4] = compound: Cc1cc(SCc2sc(-c3ccc(C(F)(F)F)cc3)nc2C)ccc1OCC(=O)O
Outline: as §1

doramapimod = compound: Cc1ccc(-n2nc(C(C)(C)C)cc2NC(=O)Nc2ccc(OCCN3CCOCC3)c3ccccc23)cc1 [doramapimod]
Outline: as §1

ispinesib = compound: Cc1ccc(C(=O)N(CCCN)[C@@H](c2nc3cc(Cl)ccc3c(=O)n2Cc2ccccc2)C(C)C)cc1 [ispinesib]
Outline: as §1

bafetinib = compound: Cc1ccc(NC(=O)c2ccc(CN3CC[C@H](N(C)C)C3)c(C(F)(F)F)c2)cc1Nc1nccc(-c2cncnc2)n1 [bafetinib]
Outline: as §1

[5] = compound: Cc1cccc(CC(=O)N2CCc3c2ccc(-c2cn(C)c4ncnc(N)c24)c3F)n1
Outline: as §1

nilotinib = compound: Cc1cn(-c2cc(NC(=O)c3ccc(C)c(Nc4nccc(-c5cccnc5)n4)c3)cc(C(F)(F)F)c2)cn1 [nilotinib]
Outline: as §1

[6] = compound: Cc1nc(Nc2n[nH]c3c2CN(C(=O)N[C@H](CN(C)C)c2ccccc2)C3(C)C)c2sccc2n1
Outline: as §1

dasatinib = compound: Cc1nc(Nc2ncc(C(=O)Nc3c(C)cccc3Cl)s2)cc(N2CCN(CCO)CC2)n1 [dasatinib]
Outline: as §1

[7] = compound: Cc1ncc(-c2ccnc(Nc3ccc(S(C)(=O)=O)cc3)n2)n1C(C)C
Outline: as §1

[8] = compound: Cn1cc(-c2ccc3c(c2)CCN3C(=O)Cc2cccc(C(F)(F)F)c2)c2c(N)ncnc21
Outline: as §1

[9] = compound: Cn1cc(-c2ccc3nnc(C(F)(F)c4ccc5ncccc5c4)n3n2)cn1
Outline: as §1

tipifarnib = compound: Cn1cncc1[C@@](N)(c1ccc(Cl)cc1)c1ccc2c(c1)c(-c1cccc(Cl)c1)cc(=O)n2C [tipifarnib]
Outline: as §1

mubritinib = compound: FC(F)(F)c1ccc(/C=C/c2nc(COc3ccc(CCCCn4ccnn4)cc3)co2)cc1 [mubritinib]
Outline: as §1

UniProt P14854, sequence (P14854 whole entry, looked up): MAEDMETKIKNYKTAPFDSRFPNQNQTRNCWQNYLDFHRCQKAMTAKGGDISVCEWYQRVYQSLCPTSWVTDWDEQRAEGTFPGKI
UniProt Q96JB5, sequence (Q96JB5 whole entry, looked up): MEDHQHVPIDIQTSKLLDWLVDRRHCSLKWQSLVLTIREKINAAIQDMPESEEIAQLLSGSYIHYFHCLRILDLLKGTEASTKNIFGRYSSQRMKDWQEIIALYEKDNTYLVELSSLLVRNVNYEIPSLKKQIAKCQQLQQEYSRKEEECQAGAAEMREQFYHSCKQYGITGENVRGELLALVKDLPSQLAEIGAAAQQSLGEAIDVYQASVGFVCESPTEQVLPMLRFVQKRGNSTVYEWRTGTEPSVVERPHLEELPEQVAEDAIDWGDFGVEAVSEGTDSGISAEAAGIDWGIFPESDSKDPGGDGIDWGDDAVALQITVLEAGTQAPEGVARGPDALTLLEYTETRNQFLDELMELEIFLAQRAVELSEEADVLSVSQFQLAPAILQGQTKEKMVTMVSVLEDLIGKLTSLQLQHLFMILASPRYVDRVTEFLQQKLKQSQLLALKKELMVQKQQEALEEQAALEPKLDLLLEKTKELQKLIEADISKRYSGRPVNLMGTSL
UniProt Q9NXV6, sequence (Q9NXV6 whole entry, looked up): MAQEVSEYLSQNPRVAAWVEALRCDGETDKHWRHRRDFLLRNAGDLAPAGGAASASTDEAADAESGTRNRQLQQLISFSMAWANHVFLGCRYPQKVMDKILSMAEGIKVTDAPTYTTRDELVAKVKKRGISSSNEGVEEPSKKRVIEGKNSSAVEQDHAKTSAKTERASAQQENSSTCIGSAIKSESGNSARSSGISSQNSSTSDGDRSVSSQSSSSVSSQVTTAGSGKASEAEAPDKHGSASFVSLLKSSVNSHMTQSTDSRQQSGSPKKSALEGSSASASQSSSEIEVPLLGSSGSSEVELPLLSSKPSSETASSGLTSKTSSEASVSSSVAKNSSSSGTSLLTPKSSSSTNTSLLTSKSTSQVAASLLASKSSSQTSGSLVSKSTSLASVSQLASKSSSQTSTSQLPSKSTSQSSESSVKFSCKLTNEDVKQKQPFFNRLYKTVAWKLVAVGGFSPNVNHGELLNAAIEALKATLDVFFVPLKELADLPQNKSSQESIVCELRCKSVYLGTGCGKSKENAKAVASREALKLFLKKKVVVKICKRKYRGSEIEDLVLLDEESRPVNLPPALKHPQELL
UniProt Q99653, sequence (Q99653 whole entry, looked up): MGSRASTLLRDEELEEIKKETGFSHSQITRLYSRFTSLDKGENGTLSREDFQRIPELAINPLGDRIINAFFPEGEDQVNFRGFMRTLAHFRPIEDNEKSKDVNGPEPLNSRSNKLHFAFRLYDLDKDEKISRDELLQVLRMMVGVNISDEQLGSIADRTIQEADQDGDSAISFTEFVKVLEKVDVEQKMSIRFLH
UniProt Q00587, sequence (Q00587 whole entry, looked up): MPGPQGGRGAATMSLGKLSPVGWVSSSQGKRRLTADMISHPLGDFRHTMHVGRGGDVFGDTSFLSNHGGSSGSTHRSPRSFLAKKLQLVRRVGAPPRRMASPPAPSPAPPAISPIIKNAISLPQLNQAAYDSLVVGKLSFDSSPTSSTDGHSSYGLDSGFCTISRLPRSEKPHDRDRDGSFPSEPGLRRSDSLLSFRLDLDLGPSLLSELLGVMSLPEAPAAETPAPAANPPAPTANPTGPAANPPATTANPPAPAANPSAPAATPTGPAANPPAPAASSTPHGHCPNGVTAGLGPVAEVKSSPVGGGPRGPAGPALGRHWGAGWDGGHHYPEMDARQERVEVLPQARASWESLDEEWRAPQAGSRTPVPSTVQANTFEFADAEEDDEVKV
UniProt Q9UNS2, sequence (Q9UNS2 whole entry, looked up): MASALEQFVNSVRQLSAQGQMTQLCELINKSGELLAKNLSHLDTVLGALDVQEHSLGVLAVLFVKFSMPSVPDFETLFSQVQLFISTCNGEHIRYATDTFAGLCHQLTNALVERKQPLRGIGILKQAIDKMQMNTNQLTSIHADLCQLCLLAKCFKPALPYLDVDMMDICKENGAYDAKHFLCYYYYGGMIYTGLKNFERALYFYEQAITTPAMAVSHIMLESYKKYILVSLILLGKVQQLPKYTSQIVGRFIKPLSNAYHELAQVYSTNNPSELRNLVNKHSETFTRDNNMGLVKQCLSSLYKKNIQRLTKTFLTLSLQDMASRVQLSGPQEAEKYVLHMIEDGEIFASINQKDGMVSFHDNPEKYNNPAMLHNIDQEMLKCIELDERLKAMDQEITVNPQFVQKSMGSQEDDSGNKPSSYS

| Target | log2 fold change [1] | log2 fold change (crizotinib) | log2 fold change [2] | log2 fold change [3] | log2 fold change (duvelisib) | log2 fold change (gandotinib) | log2 fold change (tozasertib) | log2 fold change [4] | log2 fold change (doramapimod) | log2 fold change (ispinesib) | log2 fold change (bafetinib) | log2 fold change [5] | log2 fold change (nilotinib) | log2 fold change [6] | log2 fold change (dasatinib) | log2 fold change [7] | log2 fold change [8] | log2 fold change [9] | log2 fold change (tipifarnib) | log2 fold change (mubritinib) |
| --- | --- | --- | --- | --- | --- | --- | --- | --- | --- | --- | --- | --- | --- | --- | --- | --- | --- | --- | --- | --- |
| COPS3 (UniProt Q9UNS2) | 0.018 | 0.003 | 0.047 | -0.023 | -0.003 | -0.087 | 0 | -0.006 | -0.015 | 0.024 | -0.05 | -0.027 | 0.006 | 0.004 | -0.02 | -0.012 | 0.014 | 0.04 | 0.004 | 0.023 |
| CHCHD1 (UniProt Q96BP2) | -0.115 | -0.54 (active) | -0.203 | -0.067 | -0.061 | -0.085 | -0.045 | 0.036 | -0.087 | 0.06 | -0.084 | 0.081 | -0.007 | 0.02 | -0.057 | -0.031 | -0.153 | 0.105 | 0.077 | 0.104 |
| CDKN2AIP (UniProt Q9NXV6) | -0.053 | 0.01 | -0.132 | -0.004 | 0.031 | -0.012 | -0.024 | 0.021 | -0.019 | 0.048 | 0.034 | 0.021 | -0.021 | 0.034 | -0.041 | 0.015 | -0.049 | -0.012 | 0.046 | -0.011 |
| CDK5RAP3 isoform 4 (UniProt Q96JB5) | -0.017 | -0.054 | 0.044 | -0.038 | 0.005 | -0.051 | 0.015 | 0.016 | -0.033 | -0.036 | 0.039 | 0.122 | -0.094 | 0.012 | -0.082 | 0.054 | 0.008 | 0.024 | -0.052 | 0.083 |
| CHP1 (UniProt Q99653) | 0.025 | 0.109 | -0.061 | -0.027 | 0.044 | 0.022 | 0.075 | -0.026 | -0.021 | 0.25 | 0 | -0.087 | 0.014 | 0.019 | 0.042 | 0.004 | 0.043 | -0.116 | 0.072 | 0.037 |
| CDC42EP1 (UniProt Q00587) | -0.006 | -0.566 (active) | 0.019 | -0.041 | -0.061 | -0.524 (active) | -0.192 | 0.073 | 0.076 | -0.327 | -0.115 | 0.092 | -0.072 | -0.59 (active) | -0.2 | -0.211 | 0.079 | 0.051 | 0.049 | 0.007 |
| COX6B1 (UniProt P14854) | -0.001 | 0.184 | 0.195 | 0 | 0.163 | -0.027 | 0.105 | 0 | -0.06 | 0.226 | -0.081 | -0.023 | -0.02 | -0.01 | 0.019 | -0.027 | 0.228 | 0.377 (active) | -0.044 | 0.054 |
| C19orf53 (UniProt Q9UNZ5) | -0.125 | 0.092 | -0.553 | 0.404 | -0.15 | 0.316 | 0.022 | 0.03 | 0.174 | -0.13 | 0.271 | 0.034 | 0.029 | 0.139 | 0.222 | 0.023 | -0.207 | -0.083 | 0.165 | -0.13 |
